Hits are enriched below; roughly 2.1% of the tested compounds scored in any of these assays.
rRNA inh HTS = inhibitors of bacterial rRNA selective over humanized ribosomes; E. coli WT GFP vs humanized-ribosome RFP mutants, fluorescence, 24 h; stronger effect = lower value; DMSO median 0, no signal -100; GFP signal change (wild-type ribosome), % (no concentration beside the values); 350,000 compounds, 1.6% hits;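 active = significant combined selectivity score with lowered wild-type GFP, culture density cut under 30%, mutant RFP and density less affected; inactive = any of these conditions unmet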
ARNT TACC3 PPI = disrupts binding between human ARNT and TACC3; AlphaScreen His-ARNT PAS-B/GST-TACC3 binding, luminescence; TACC3 fragment carries E629A point mutation; 390,000 compounds, 0.66% hits; Q9Y6A5; inhibition, % at 9.99 µM;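 active = mean inhibition of replicates at least 50% and at least half of replicates each reaching 50%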
PvdQ acylase = P. aeruginosa PvdQ acylase inhibition; purified PvdQ acylase, fluorescence plate reader; inhibition, % at 10 µM; 340,000 compounds, 0.063% hits; in the data active = inhibition above about 30%, passing the limit was not always enough
ERAP1 inh = blocks human ERAP1 aminopeptidase activity. Q9NZ08. recombinant ERAP1, Leu-AMC fluorescence, 60 min. inhibition, % at 10.7 µM. 340,000 compounds, 0.15% hits. AID 652197;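 active = mean replicate inhibition of at least 30%, or all replicates individually reaching that 30% level; inactive = mean below 30% and not every replicate reaching it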
Target sequence (Q9NZ08 whole entry, looked up): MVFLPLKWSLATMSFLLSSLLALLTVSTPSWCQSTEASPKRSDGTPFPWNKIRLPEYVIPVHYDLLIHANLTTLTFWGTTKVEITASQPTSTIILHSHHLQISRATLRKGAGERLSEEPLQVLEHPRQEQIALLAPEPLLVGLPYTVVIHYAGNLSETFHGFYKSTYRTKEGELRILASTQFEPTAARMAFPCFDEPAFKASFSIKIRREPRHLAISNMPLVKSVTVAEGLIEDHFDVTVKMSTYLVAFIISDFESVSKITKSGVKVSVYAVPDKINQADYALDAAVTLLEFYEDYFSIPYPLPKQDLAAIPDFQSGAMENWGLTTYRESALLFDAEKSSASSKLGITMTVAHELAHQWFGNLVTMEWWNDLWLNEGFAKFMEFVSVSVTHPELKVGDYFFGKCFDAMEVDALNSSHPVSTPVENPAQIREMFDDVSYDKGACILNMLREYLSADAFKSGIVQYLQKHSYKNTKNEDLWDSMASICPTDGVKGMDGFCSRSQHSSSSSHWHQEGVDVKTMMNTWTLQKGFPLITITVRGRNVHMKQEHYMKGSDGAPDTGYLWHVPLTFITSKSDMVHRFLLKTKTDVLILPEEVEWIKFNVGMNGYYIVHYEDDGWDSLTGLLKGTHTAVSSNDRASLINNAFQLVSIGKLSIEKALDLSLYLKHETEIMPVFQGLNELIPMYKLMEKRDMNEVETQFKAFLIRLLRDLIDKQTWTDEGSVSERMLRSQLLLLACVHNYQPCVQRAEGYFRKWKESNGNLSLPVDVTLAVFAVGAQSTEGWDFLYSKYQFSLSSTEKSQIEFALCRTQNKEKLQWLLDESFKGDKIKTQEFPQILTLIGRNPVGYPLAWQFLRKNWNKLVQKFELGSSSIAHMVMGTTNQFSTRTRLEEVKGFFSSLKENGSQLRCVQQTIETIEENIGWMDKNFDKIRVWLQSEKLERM
F508del corr = correctors of CFTR F508del function in bronchial epithelial cells | CFBE cells, YFP halide quenching; stimulated with forskolin plus potentiator P3; % fluorescence drop versus neutral controls | activity (quench increase), % at 7.58 µM | 350,000 compounds, 0.36% hits;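 active = mean added fluorescence quench of at least 8% versus neutral control, with both replicates also reaching 8%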;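 note: cells transiently co-express mutant CFTR-F508del with the halide-sensitive YFP; corrector assay measuring rescue of mutant channel to the surface after 24 h compound exposure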
Of the large screens only hits and unclear results are named; the others gave an inactive call.

Cc1cccc(NC(=O)COc2ccc(Br)cc2/C=N/O)c1	rRNA inh HTS -44 (no result: F508del corr)
COc1ccccc1CNC(=O)Cn1cnnn1	F508del corr 12
O=C(Nc1ccccc1)c1ccc(S(=O)(=O)NCC2CCCO2)cc1 (stereo not given)	none (no result: rRNA inh HTS, ERAP1 inh, F508del corr)
Clc1nc(Cl)c2ncn(-c3ccccc3)c2n1	rRNA inh HTS -17
CC(CCc1ccccc1)NC(=O)CN(C)Cc1ccccc1F (stereo not given)	rRNA inh HTS -29
N#Cc1ccccc1OCC(=O)Nc1cccc(S(=O)(=O)N2CCCC2)c1	none (no result: ARNT TACC3 PPI)
Cc1[nH]c2ccccc2c1/C=N/Nc1nncn1N	rRNA inh HTS -30
COC(=O)[C@H]1[C@H](CO)[C@H]2Cn3c(ccc(-c4ccccc4)c3=O)[C@H]2N1Cc1ccccn1	none (no result: PvdQ acylase, F508del corr)
CCCNC(=O)Nc1ccc2c(c1)C(=O)N(C)C[C@@H](OC)[C@@H](C)CN(C(=O)C1CCOCC1)[C@H](C)CO2	none (no result: ARNT TACC3 PPI, PvdQ acylase, ERAP1 inh)
O=C1CN(Cc2ccccc2)C[C@H]2[C@H](c3ccc(Br)cc3)[C@H](CO)N12	none (no result: ARNT TACC3 PPI, PvdQ acylase)
Cc1cc(C)nc(Nc2nc3ccccc3o2)n1	none
O=C(NCC1CCN(C(=O)C(=O)c2cc3ccccc3o2)CC1)c1ccncc1	none (no result: ARNT TACC3 PPI, PvdQ acylase)
CN(CC(=O)NCc1ccc(F)cc1)S(=O)(=O)c1ccc(Br)s1	rRNA inh HTS -22
CCC/C(O)=C1\C(=O)CC(C)(C)CC1=NCc1ccccc1	rRNA inh HTS -22
C/C(=N\NC(=O)c1cccc2ccccc12)c1cccnc1	none
C[C@@H]1CCCCO[C@H](CN(C)C(=O)NC2CCCCC2)[C@H](C)CN([C@@H](C)CO)C(=O)c2cc(NC(=O)CCCN(C)C)ccc2O1	none (no result: PvdQ acylase)
COc1ccccc1N(C)S(=O)(=O)c1ccc(C(=O)Nc2nccs2)cc1	F508del corr 27
Cc1cc(NC(=O)CSc2nnc(CNC(=O)c3cccc(C(F)(F)F)c3)o2)no1	ARNT TACC3 PPI 46
CN(c1ccccc1)S(=O)(=O)c1cccc(C(=O)OCC(=O)NCc2ccco2)c1	rRNA inh HTS -24
COCC(=O)Nc1ccc2c(c1)C(=O)N(C)C[C@H](OC)[C@H](C)CN(Cc1ccccc1OC)[C@@H](C)CO2	none (no result: PvdQ acylase)
O=S(=O)(NN1CCOCC1)c1cc(Cl)cc(Cl)c1O	ERAP1 inh 37.4
CC(C)C(=O)Nc1ccc2c(c1)C(=O)N(C)[C@@H]1CC[C@H](CC(=O)Nc3ccccc3)O[C@@H]1CO2	none (no result: PvdQ acylase)
O=C(COc1ccccc1Cl)Nc1ccc(C(=O)O)cc1NC(=O)COc1ccccc1Cl	none (no result: rRNA inh HTS)
NNC(=O)c1ccc2nc(-c3ccc(Br)cc3)cn2c1	rRNA inh HTS -28
CCOC(=O)c1cccc(S(=O)(=O)N(CCO)Cc2cc3cc(OC)c(OC)cc3[nH]c2=O)c1	none (no result: rRNA inh HTS, ERAP1 inh, F508del corr)
CCCN=C1CC(C)(C)CC(=O)/C1=C(/O)CCC	none
CCOc1ccccc1NS(=O)(=O)c1ccc(Br)s1	rRNA inh HTS -21
CCOC(=O)C1=C(C)N(C)C(=S)NC1c1cccc(Cl)c1Cl (stereo not given)	rRNA inh HTS -24
COc1ccc(C2c3c(ncn(CCCO)c3=N)Oc3ccc4ccccc4c32)cc1 (stereo not given)	rRNA inh HTS -47
Cc1ccc2c(c1)c(CC(=O)Nc1ccc(C)c(F)c1)c(C(=O)O)n2C	rRNA inh HTS -24
CC1(C)CC(N2CCCC2)=CC(=[N+]2CCCCCC2)C1	rRNA inh HTS -21
NC(=O)N/N=C(/CCCCCC/C(=N\NC(N)=O)c1ccccc1)c1ccccc1	rRNA inh HTS -26 (no result: ARNT TACC3 PPI, PvdQ acylase)
O=C(O)c1cc2nccc(-c3ccco3)n2n1	PvdQ acylase 39.1
ClC1(Cl)CC1CSc1nc2ccccc2[nH]1 (stereo not given)	rRNA inh HTS -27.5 (no result: ARNT TACC3 PPI)
CCOc1cc2c(C#N)c(N3CCCC3)nc(N)c2c(N)n1	none
CC(=O)Nc1ccc(NC(=O)C2CCN(S(=O)(=O)c3ccc4c(c3)OCCO4)CC2)cc1	none
O=C(O)[C@H](Cc1ccccc1)N1C(=O)c2c(Cl)c(Cl)c(Cl)c(Cl)c2C1=O	rRNA inh HTS -39
CCCNC(=O)[C@H]1[C@H](CO)[C@H]2Cn3c(ccc(-c4cccc(F)c4)c3=O)[C@@H]1N2C(=O)c1ccccn1	none (no result: PvdQ acylase)
CC(C)c1cccc(C(C)C)c1NC(=S)Nc1cccc(Cl)c1	rRNA inh HTS -26
COc1ccc2c3c(n(C)c2c1)[C@@H](CO)NCC31CCN(Cc2ccccc2Cl)CC1	none (no result: ARNT TACC3 PPI, PvdQ acylase, ERAP1 inh)
O=S(=O)(Cc1ccccc1Cl)N1CCN(Cc2ccc3c(c2)OCO3)CC1	none (no result: rRNA inh HTS, ERAP1 inh, F508del corr)
O=S(=O)(c1cc(F)ccc1F)N1CCC2(CC1)OCCO2	none
Cc1cc(NC(=S)Nc2cccnc2)ccc1Br	rRNA inh HTS -46
O=C(CN1CCOCC1)N[C@H]1CC[C@H](CCn2cc(C3CCCC3)nn2)O[C@H]1CO	none (no result: ARNT TACC3 PPI, PvdQ acylase)
C[C@H]1CCCCO[C@@H](CN(C)S(=O)(=O)c2ccc(Cl)cc2)[C@@H](C)CN([C@@H](C)CO)C(=O)c2cc(NS(=O)(=O)c3ccc(F)cc3)ccc2O1	none (no result: PvdQ acylase)
CCC(=O)Nc1nc2ccccc2n1Cc1ccccc1Cl	none (no result: ARNT TACC3 PPI)
C[C@@H]1CCCCO[C@@H](CN(C)C(=O)c2ccccc2)[C@H](C)CN([C@@H](C)CO)C(=O)c2cc(NC(=O)c3ccccc3)ccc2O1	rRNA inh HTS -21.1 (no result: PvdQ acylase)
CC1CN(S(=O)(=O)c2ccc(C(=O)Nc3ccccc3F)cc2)CC(C)O1 (stereo not given)	F508del corr 9.1
Cc1ccc(S(=O)(=O)N(C)C[C@H]2Oc3ccc(NC(=O)Nc4ccc5c(c4)OCO5)cc3C(=O)N([C@H](C)CO)C[C@H]2C)cc1	none (no result: PvdQ acylase)
COC(=O)c1cccc(NC(=O)c2ccc(S(=O)(=O)N(C)c3ccccc3OC)cc2)c1	none (no result: ARNT TACC3 PPI, PvdQ acylase)
CC(=O)c1cccc(Nc2c3c(nc4ccccc24)CCC3)c1	F508del corr 15
O=C(Cc1ccccc1)N1CC[C@@H]2[C@@H](CO)Nc3ccc(Br)cc3[C@@H]21	none (no result: PvdQ acylase)
COc1cc(/C=N/n2cnnc2)ccc1OS(=O)(=O)c1ccccc1[N+](=O)[O-]	rRNA inh HTS -19
c1ccc(Cn2cc(CCOCc3ccccn3)c3ccccc32)cc1	none (no result: ARNT TACC3 PPI, PvdQ acylase)
O=C1CN(S(=O)(=O)c2ccc(Cl)cc2)c2ccccc2N1	rRNA inh HTS -22
Cc1cccc2nc(COc3ccc4ccccc4c3Br)cn12	rRNA inh HTS -26.9 (no result: ERAP1 inh)
CCC(=O)N1CC(=O)N2[C@H](CO)[C@@H](c3ccc(C#Cc4cccc(OC)c4)cc3)[C@H]2C1	none (no result: ARNT TACC3 PPI, PvdQ acylase)
CN(C)C(=O)C[C@H]1CC[C@@H]2[C@H](COc3ccc(NC(=O)c4cnccn4)cc3C(=O)N2C)O1	none (no result: PvdQ acylase)
CC(=NNC(=O)c1ccncc1)c1ccc2ccccc2c1O	F508del corr 25
O=C1CSC(=S)N1N=Cc1ccccc1O	ARNT TACC3 PPI 65
